# HPGD block – qHTS Assay for Inhibitors of HPGD (15-Hydroxyprostaglandin Dehydrogenase) | 15-hydroxyprostaglandin dehydrogenase [NAD(+)] (Homo sapiens), P15428 | purified HPGD, NADH fluorescence kinetic, PGE2 substrate | Potency, µM, for inactives: top-dose activity change, negative = inhibition, hits mostly inhibitors | actives 4.3% (n = 150,000); note: potency is the fitted concentration of half-maximal effect
# Target sequence (P15428 whole entry, looked up): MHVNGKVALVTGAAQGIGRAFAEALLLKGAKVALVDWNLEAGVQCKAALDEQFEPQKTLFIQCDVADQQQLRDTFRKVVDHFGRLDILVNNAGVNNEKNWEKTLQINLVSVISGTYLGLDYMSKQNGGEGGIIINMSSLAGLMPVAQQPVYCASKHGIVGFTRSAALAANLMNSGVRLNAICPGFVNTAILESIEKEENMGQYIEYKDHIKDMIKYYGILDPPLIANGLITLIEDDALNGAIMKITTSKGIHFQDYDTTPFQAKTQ
#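 20 nM HPGD preincubated 15 min at room temperature with compound in 50 mM Tris-HCl pH 8, 0.01% Tween 20. Started with 1 mM NAD+ and 30 uM prostaglandin E2; NADH fluorescence (360/450 nm) read 5 times over 30-s intervals, last minus first.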
# PNC assembly inh – High Content Assay for Compounds that inhibit the Assembly of the Perinucleolar Compartment; PC3M PTB-GFP, PNC prevalence imaging, 16 h; hits give low values; activity change (PNC), negative = inhibition, % at 10 µM; actives 3.1% (n = 140,000); AID 2417, 2010;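 active = readout at or below -70, meaning at least 70% loss of cells showing the perinucleolar compartment, a nuclear body marking cancer cells; inconclusive = readout between -30 and a set limit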;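 note: plate controls were DMSO wells for no effect and camptothecin positive control wells for full effect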
#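 PC3M cells stably expressing PTB-GFP, 750–1000 cells/well, treated 16 h at 37 °C with compound (23 nl of library stock), in duplicate. After paraformaldehyde fixation and Hoechst stain, imaged at 20x; PNC prevalence scored by image analysis.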
# ALDH1A1 inh – qHTS Assay for Inhibitors of Aldehyde Dehydrogenase 1 (ALDH1A1); Purified ALDH1A1, NADH fluorescence, propionaldehyde substrate; Potency, µM (series often up to 75.3 µM), without a hit: at the top dose activity, negative = inhibition, usual class: inhibitors; actives 7.3% (n = 220,000); AID 1030, 2008;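 note: potency is the fitted concentration of half-maximal effect; plate controls were no enzyme wells and a reference inhibitor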
# Active calls of the source: *; ? = inconclusive; / = not tested or not shown; [ ] = remark or other dose. Shown are actives, neighbours in structure and some others; about 11% of the full set was active somewhere. Unless noted, calls come from the whole dose curve; as a rule, active = well fitted inhibition curve with a large enough effect (not every such curve was filed as active); inconclusive = small, poorly fitted or top-dose-only effect, or another doubt; inactive = no such curve, though single readings can be large or run the other way. Unless noted, % is set by controls: 0 for no effect and ±100 for the full control effect.
SMILES,HPGD block,PNC assembly inh,ALDH1A1 inh
Cc1ccc(/C=C/C(=O)Nc2cc(=O)n(C)c(=O)n2C)o1,-11%,-12,22µM*
CC(OC(=O)c1ccc2c(=O)n3c(nc2c1)CCCCC3)C(N)=O (configuration not stated),/,/,-8%
Cc1cccc2c1N(CCOc1ccc(C(C)(C)C)cc1)C(=O)C2=O,-20%,-17,0.5µM*
Cc1cc(CC(C)C)n(-c2nc3ccccc3c(=O)n2OCc2ccccc2)n1,-11%,-24,5%
O=C(N/N=C/c1cccs1)c1cc(-c2ccc3ccccc3c2)n[nH]1,-29%,-18,12%
CC(C)c1cccc(C(C)C)c1NC(=O)c1ccccc1,/,/,0%
COc1cc(C(=O)Nc2cccc(-c3nc4cc(C)ccc4o3)c2)cc(OC)c1OC,?,?,-7%
CC(=O)Nc1ccccc1,-7%,/,8%
COc1ccc2c(=O)cc(-c3ccncc3)oc2c1OC,-11%,/,13%[13.5 µM]
O=c1c2c(nc3nc(NCc4ccccc4Cl)[nH]n13)CCC2,/,/,2%
CC1CCCCC1NC(=O)C1CCN(C(=O)c2sccc2-n2cccc2)CC1 (configuration not stated),-11%,?,1.1µM*
CCCc1[nH]nc2c1C(c1ccsc1)C(C#N)=C(N)O2 (configuration not stated),/,/,-12%
COC(=O)[C@H]1[C@@H](C)N(Cc2ccccc2)C(=O)N[C@H]1c1ccccc1,-2%,/,?
O=C1c2ccccc2[C@@H]([C@@H]2c3ccccc3C(=O)c3cc(Br)ccc32)c2ccc(Br)cc21,-8%,/,-11%[13.5 µM]
CC(=O)c1c(C)n(-c2ccccc2)c2ccc(OCC(N)=O)cc12,/,/,0%
Cc1ccc(-c2nnc3n2N=C(c2ccc(Br)cc2)CS3)cc1,-13%,-106*,11%
NC(N)=NS(=O)(=O)c1ccc(NC(=S)NC(=O)c2ccc(Br)cc2)cc1,/,/,10µM*
COc1cc(OC)c(C2CC(=O)N3CN(C)CSC3=C2C#N)cc1OC (configuration not stated),8.9µM*,-3,8.9µM*
O=C(CSCc1c(F)cccc1Cl)Nc1ccccc1C(=O)N1CCOCC1,/,/,-5%
COc1cc(Cl)c(C)cc1NC(=O)CSc1ccc(NC(C)=O)cc1,-1%,36,10%
Cc1cc(SCC(=O)N/N=C/c2ccc(O)c(O)c2O)c(C)cc1Br,10µM*,35,4.5µM*
Cn1nnnc1SCC(=O)Nc1ccccc1Cl,-6%,34,9%
Cc1nn(-c2ccccc2)c2c1C(c1cccs1)C(C#N)=C(N)O2 (configuration not stated),?,-27,11µM*
O=C(Oc1ccccc1O)c1cccc2ccccc12,/,/,-4%
O=C(Nc1ccc(N2CCN(c3ccc(O)cc3)CC2)cc1)Oc1ccccc1,-2%,17,11µM*
SMILES,HPGD block,PNC assembly inh,ALDH1A1 inh
COC(=O)c1cc(C#N)c(N2CCN(C)CC2)nc1C,/,/,7%
Cc1ccc(C(=O)CSC2=C(C#N)C(c3ccco3)C3=C(CCCC3=O)N2)cc1 (configuration not stated),-16%,-2,?
Cc1nc2scc(-c3ccc(Cl)cc3)c2c(=O)n1N,/,/,6%
Cc1ccc(-c2cc(C(F)(F)F)n3ncc(C(=O)N4CCCc5ccccc54)c3n2)cc1,-8%,-100*,0%
O=C(Oc1ccc2c3c(c(=O)oc2c1)CCC3)c1ccccc1[N+](=O)[O-],1%,?,?
CCOC(=O)N1CCN(C(=O)c2cc(-c3ccc(OCC)cc3)nc3ccccc23)CC1,?,-95*,?
CCOC(=O)c1ccc(NC(=S)N(CCCN2CCCC(C)C2)Cc2ccco2)cc1 (configuration not stated),-16%,16,-2%
CC(=O)C1CCN(Cc2ccccc2)CC1,-10%,25,-5%
CCOC(=O)c1nn(-c2ccccc2)c2nnc(Cc3ccc(Cl)cc3)c(=O)n12,-7%,-6,-2%
O=C1CCC/C(=N\NC(=O)c2ccc(COc3cccc4cccnc34)cc2)C1,-10%,-29,0%
CCN1C(=O)[C@H]2[C@H]3[C@H](O)[C@H](O)C/C(=N/O[C@@H](C)CN4CCCCc5nc(C)c(C)cc54)[C@@H]3CC[C@@H]2C1=O,/,/,-1%[13.5 µM]
O=C(N/N=C/c1ccc2c(c1)OCO2)c1cc(-c2ccc(F)cc2)nc2ccccc12,?,-96*,-7%
O=C(COC(=O)CNC(=O)c1ccc(-c2ccccc2)cc1)NCc1ccco1,/,/,-7%
Cc1cc(N)c2ccccc2[n+]1CCCCCCCCCC[n+]1c(C)cc(N)c2ccccc21,-14%,/,-6%
CN(CCOc1ccc(C[C@H](Nc2ccccc2C(=O)c2ccccc2)C(=O)O)cc1)c1ccccn1,-15%,/,6%
CN(C)c1nc(-c2ccccc2C(F)(F)F)nc2ccccc12,/,/,-6%
CCCc1[nH][nH]c(=O)c1C(c1ccc(Br)cc1)C(C#N)C#N (configuration not stated),20µM*,-22,?
COc1ccc(S(=O)(=O)Nc2ccccc2SC)cc1C,-7%,35,?
O=C(NNC(=S)NCc1ccco1)c1ccc(Cl)s1,0%,7,-12%
COc1ccc(C(=O)N2CCC3(CCCN(Cc4ccccc4)C3)CC2)cc1,-8%,/,-5%
O=C(Cc1c(Cl)cccc1Cl)OCC(=O)N1CCN(C(=O)c2ccco2)CC1,/,/,32µM*
O=C(NCc1ccc2c(c1)OCO2)c1ccc(CS(=O)(=O)c2cccc(C(F)(F)F)c2)o1,-11%,-23,-9%
CCOC(=O)c1ccc(N/N=C/c2cc(Br)cc([N+](=O)[O-])c2O)cc1,/,/,-16%
O=C(C1CCCCC1)N1CCCC(c2nc3c(nnn3Cc3ccccc3)c(=O)[nH]2)C1 (configuration not stated),14µM*,-10,16µM*
COc1ccc(C(=O)N/N=C(\C)c2ccc3c(c2)C2C=CCC2C(c2ccccc2)N3)cc1 (configuration not stated),-23%,-1,11µM*
SMILES,HPGD block,PNC assembly inh,ALDH1A1 inh
Cc1ccc(CNC(=O)CSCc2ccccc2)cc1,/,/,-7%
CC(C)NC(=O)N1CC2(CCN(S(=O)(=O)c3ccccc3)CC2)C1,-5%,/,2%
Cc1cc2nc(Sc3c([N+](=O)[O-])nc(C)n3Cc3ccccc3)[nH]c2cc1C,-22%,?,1.1µM*
O=C(COC(=O)c1nc(-c2ccccc2)n(-c2cccc(C(F)(F)F)c2)n1)NCc1cccs1,-4%,-20,-3%
CCc1cc(-c2n[nH]c(=S)n2Cc2ccccc2)cs1,14µM*,51,5.6µM*
COc1ccc(N2CCN(C(=O)CNS(=O)(=O)c3ccc(C)cc3)CC2)cc1,/,/,-12%
COc1ccccc1N1CCN(Cc2nc(-c3ccc(F)cc3)oc2C)CC1,/,/,0.4µM*
COc1ccc(NS(=O)(=O)c2ccc(SC)cc2)c(OC)c1,-11%,?,8.9µM*
Cc1nc2c(C#N)cnn2c2c1CCN2CC1CCCO1 (configuration not stated),/,/,-5%
CCSC1=N/C(=C\c2ccc(OC)cc2)C(=O)N1,?,53,9.5µM*
CC1CCc2nc(NC(=O)CN3CCN(c4ccccc4)CC3)sc2C1 (configuration not stated),-1%,34,?
CCN(CC)S(=O)(=O)c1ccc(N)cc1,/,/,3%
Cc1ccc(NCc2ccccc2O)c(C)c1,/,/,-1%
C/C(=N\NC(=S)Nc1c(C)cccc1C)c1ccc(OC(F)F)cc1,-4%,2,-2%

# Compound activity from PubChem BioAssay.
